Among the data in PubChem BioAssay (NCATS) are Potency values, retold here.

A short description of experiment [1]: Primary qHTS for inhibitors of nuclear receptor binding SET domain protein 2 (NSD2) in an RCH-ACV wild type WT cells (2C) (AID 1645877). Further: nearly all actives have a fitted effect of over 70% in size. Further: potency means the concentration at half of the fitted maximal effect. A general note: In qHTS, concentration-response curves come from the screen itself.
In experiment [2] the target is Glutathione peroxidase 1 (Homo sapiens) (UniProt P07203). The experiment in a line: Primary qHTS Assay for Inhibitors of Recombinant Selenoprotein Glutathione Peroxidase 1 (GPX1) (AID 1845191). Further: nearly all actives have a fitted effect of over 65% in size. The gist of the method:
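Recombinant GPX1 (10 nM final) was preincubated with compound for 30 min at room temperature, then reacted with 1 mM GSH, 0.5 mM CHP, 0.5 mM NADPH and 100 nM glutathione reductase; NADPH fluorescence (340/450 nm) was read at 0 and 15 min.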

Experiment [3] concerns the target Phospholipid hydroperoxide glutathione peroxidase GPX4 (Homo sapiens) (UniProt P36969). The experiment in a line: Primary qHTS Assay for Inhibitors of Recombinant Selenoprotein Glutathione Peroxidase 4 (GPX4) (AID 1845192). Further: nearly all actives have a fitted effect of over 65% in size. The gist of the method: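 GR-coupled readout: 100 nM GR, 1 mM GSH, 0.5 mM NADPH; NADPH fluorescence (ex 340/em 450 nm) read at t=0 and after 15 min RT. GPX4 200 nM, preincubated 30 min with compound; substrate 0.5 mM CHP.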

Experiment [4] concerns the target Luciferin 4-monooxygenase (Photinus pyralis) (UniProt P08659). As to the kind of experiment: Primary firefly luciferase (FLuc) qHTS assay for identification of artifact compounds. (AID 1845220). Further: nearly all actives have a fitted effect of over 60% in size. The gist of the method: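 Reaction readout was CCD-imaged luminescence, taken 5 min after adding 10 nM purified firefly enzyme to compound-treated wells holding 10 uM luciferin and ATP in pH 7.6 buffer.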

Experiment [5] deals with Nanoluciferase (engineered Oplophorus gracilirostris luciferase). The experiment in a line: Primary Nanoluciferase (NLuc) qHTS assay for identification of artifact compounds. (AID 1845222).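 Further: NLuc secreted into diluted conditioned medium of S16 cells; series mostly up to about 54 µM.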 The gist of the method:
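Concentration-response data were obtained by luminescence after 5 min with Nano-Glo substrate at 1:100. The enzyme was diluted S16 NLuc-expressing cell medium, preincubated with compound for 15 min at RT. Curves were fitted with a 4-parameter Hill model.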

Experiment [6] is described as follows: Primary redox qHTS assay for identification of artifact compounds. (AID 1845223). The gist of the method:
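Amplex Red (25 uM) and HRP (250 mU/mL) in HBSS, with compounds for 15 min, then 250 uM DTT for 30 min, room temperature, dark. Fluorescence 525/598 nm read; normalized to DMSO and 10 uM DA3003; Hill fit.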

Each structure is given as a SMILES string. Values without a mark were called inactive. Inconclusive results are not listed. The source made the active and inactive calls. The call rests on the fitted dose curve; in most records, active means well fitted curve in the direction sought with a large enough effect; inconclusive means small, poorly fitted or top-dose-only effect, or another doubt; inactive means no such curve, though single readings can be large; an effect the other way counts as inactive or inconclusive.

Phospholipid hydroperoxide glutathione peroxidase GPX4 (Homo sapiens), sequence (P36969 whole entry, looked up): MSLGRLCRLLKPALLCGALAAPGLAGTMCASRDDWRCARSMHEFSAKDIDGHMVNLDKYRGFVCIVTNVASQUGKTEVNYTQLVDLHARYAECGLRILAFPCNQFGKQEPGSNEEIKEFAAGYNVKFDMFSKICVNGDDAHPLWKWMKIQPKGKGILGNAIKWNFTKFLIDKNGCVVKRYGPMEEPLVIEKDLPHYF
Glutathione peroxidase 1 (Homo sapiens), sequence (P07203 whole entry, looked up): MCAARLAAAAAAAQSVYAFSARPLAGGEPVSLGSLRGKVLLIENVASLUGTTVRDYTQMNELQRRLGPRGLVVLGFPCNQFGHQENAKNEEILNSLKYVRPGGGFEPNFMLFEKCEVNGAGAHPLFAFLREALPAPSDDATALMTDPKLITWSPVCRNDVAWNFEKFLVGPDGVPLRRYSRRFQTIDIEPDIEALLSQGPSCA

Turning to `COc1ccc(/C=C/C(=O)O[C@@H]2[C@@H](O)[C@H](C)O[C@@H](O[C@H]3[C@@H]4C=CO[C@@H](O[C@H]5O[C@@H](CO)[C@H](O)[C@@H](O)[C@@H]5O)[C@@H]4[C@@]4(CO)O[C@@H]34)[C@@H]2OC(C)=O)cc1`, the Potency result in experiment [1], in experiment [2], in experiment [3], in experiment [4] and in experiment [5] was “inactive” throughout.
In the case of `O=C(O[C@H]1[C@@H]2C=CO[C@@H](O[C@@H]3O[C@H](CO)[C@@H](O)[C@H](O)[C@H]3O)[C@@H]2[C@@]2(CO)O[C@@H]12)c1ccccc1`, the Potency entry in experiment [1], in experiment [2], in experiment [3], in experiment [4], in experiment [5] and in experiment [6] was “inactive” in each case.
For the compound `CC(C)CC(=O)OC1OC=C(CO[C@@H]2O[C@H](CO)[C@@H](O)[C@H](O)[C@H]2O)C2CC(O)C(O)(CO)C12` (stereo not given in full), the Potency entry in experiment [1], in experiment [2], in experiment [3], in experiment [4], in experiment [5] and in experiment [6] was “inactive” in each case.
As to `COc1ccc(N2CCOCC2)c2sc(NC(=O)N3CCC(C)(O)CC3)nc12`, the Potency result in experiment [1], in experiment [2], in experiment [3], in experiment [4] and in experiment [5] was “inactive” throughout.
With `CC(/C=C/C1=CC2=CC(=O)C(C)(O)C(O)C2=CO1)=C\C(C)CCO` (stereo not given), the Potency entry in experiment [1], in experiment [2], in experiment [3], in experiment [4], in experiment [5] and in experiment [6] was “inactive” each time.
`CC(=O)C=C=C1C(C)(C)CC(O[C@@H]2O[C@H](CO)[C@@H](O)[C@H](O)[C@H]2O)CC1(C)O` (stereo not given in full): the Potency entry in experiment [1], in experiment [2], in experiment [3], in experiment [4], in experiment [5] and in experiment [6] was “inactive” in each case.
Consider `O=C1CCC=CC1(O)C(=O)OCc1ccccc1O[C@@H]1O[C@H](CO)[C@@H](O)[C@H](O)[C@H]1O` (stereo not given in full), for which the Potency in experiment [1] is 5.02 µM (active). The Potency result in experiment [2], in experiment [3], in experiment [4], in experiment [5] and in experiment [6] was “inactive” throughout.
Regarding `COc1cc(O)cc(/C=C/c2ccc(O[C@@H]3O[C@H](CO)[C@@H](O)[C@H](O)[C@H]3O)cc2)c1`, the Potency in experiment [1] is 7.96 µM (active). In addition, the Potency result in experiment [2], in experiment [3], in experiment [4], in experiment [5] and in experiment [6] was “inactive” each time.
With `C=C1OC2CC(C(=O)O)C=CC2NC1=O` (stereo not given), the Potency entry in experiment [1], in experiment [2], in experiment [3], in experiment [4], in experiment [5] and in experiment [6] was “inactive” throughout.
`CC(C)C1=CC2C(CC[C@]2(C)O)[C@](C)(O)CC1` (stereo not given in full): the Potency result in experiment [1], in experiment [2], in experiment [3], in experiment [4], in experiment [5] and in experiment [6] was “inactive” in each case.
With `C=CCC1=C[C@]2(OC)[C@H](C)[C@@H](c3ccc(O)c(OC)c3)O[C@]2(OC)CC1=O`, the Potency result in experiment [1], in experiment [2], in experiment [3], in experiment [4], in experiment [5] and in experiment [6] was “inactive” in each case.
Consider `Nc1nc2c(c(N3CCNCC3)n1)CCC1=C2[C@@H]2CCCC[C@@H]2O1`, for which the Potency in experiment [1] was 16.3 µM (active). Moreover, the Potency result in experiment [2], in experiment [3], in experiment [4], in experiment [5] and in experiment [6] was “inactive” in each case.
On to `c1cc(Nc2cc(C3CC3)[nH]n2)nc(Nc2ccc3nc[nH]c3c2)n1`, for which the Potency in experiment [1] was 0.468 µM (active). Moreover, the Potency result in experiment [2], in experiment [3], in experiment [4], in experiment [5] and in experiment [6] was “inactive” in each case.
In the case of `O=C(O)c1cc(-c2c(-c3ccccc3)nn3ccccc23)n[nH]c1=O`, the Potency result in experiment [1], in experiment [2], in experiment [3], in experiment [4], in experiment [5] and in experiment [6] was “inactive” in each case.
Consider `Cc1cccc(C)c1-n1c(=O)c2cnc(Nc3ccc(N4CCN(C)CC4)cc3)nc2n2c3ccccc3nc12`, for which, in experiment [1], the Potency was 0.258 µM (active). For the same compound, the Potency result in experiment [2], in experiment [3], in experiment [4], in experiment [5] and in experiment [6] was “inactive” throughout.
Take `O=C(/C=C/c1ccc(O)cc1)OC1[C@H](O)CC(O)(C(=O)O)C[C@H]1O` (stereo not given in full): the Potency entry in experiment [1], in experiment [2], in experiment [3], in experiment [4], in experiment [5] and in experiment [6] was “inactive” throughout.
On to `C=C1C(O)CC2C(C(=O)O)=COC(O[C@@H]3O[C@H](COC(=O)/C=C/c4ccc(O)cc4)[C@@H](O)[C@H](O)[C@H]3O)C12` (stereo not given in full), for which the Potency result in experiment [1], in experiment [2], in experiment [3], in experiment [4], in experiment [5] and in experiment [6] was “inactive” throughout.
For `CC1CC(=O)C2=C(CCC3(O)C(O)c4c(O)cccc4C(=O)C23O)C1` (stereo not given), the Potency result in experiment [1], in experiment [2], in experiment [3], in experiment [4], in experiment [5] and in experiment [6] was “inactive” each time.
On to `CC1=CC(=O)CC(C)(C)[C@@]1(O)CC[C@@H](C)O[C@@H]1O[C@H](CO)[C@@H](O)[C@H](O)[C@H]1O`, for which the Potency result in experiment [1], in experiment [2], in experiment [3], in experiment [4], in experiment [5] and in experiment [6] was “inactive” in each case.
With `Nc1nc(Nc2ccc(S(N)(=O)=O)cc2)n(C(=S)Nc2c(F)cccc2F)n1`, the Potency entry in experiment [1], in experiment [2], in experiment [3], in experiment [4], in experiment [5] and in experiment [6] was “inactive” each time.
Take `CC/C=C\CCO[C@@H]1O[C@H](CO[C@@H]2OC[C@H](O)[C@H](O)[C@H]2O)[C@@H](O)[C@H](O)[C@H]1O`: the Potency entry in experiment [1], in experiment [2], in experiment [3], in experiment [4], in experiment [5] and in experiment [6] was “inactive” each time.
For `C=C[C@H]1[C@H](O[C@@H]2O[C@H](CO)[C@@H](O)[C@H](O)[C@H]2O)OC=C(C(=O)OC)[C@H]1C[C@@H]1c2cc(O)c(O)cc2CCN1C(C)=O`, the Potency entry in experiment [1], in experiment [2], in experiment [3], in experiment [4], in experiment [5] and in experiment [6] was “inactive” each time.
